Source: publication PMC5540273 (PLoS ONE, 2017)

What follows are compounds tested on EPHA3. Conditions: concentration: 1 μM, replicates: in singlicate; n = 1.
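Also: KINOMEscan kinase panel screen.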

Structure (SMILES) | %Inh
COc1cc2c(cc1OCCN1CCNCC1)ncc1c3ccc(C#N)cc3[nH]c21 | 0%
CN(c1ccc(NC(=O)Nc2cc(C(F)(F)F)ccc2F)cc1)c1ccnc(Nc2ccc(S(N)(=O)=O)cc2)n1 [GW809893] | 78%
COc1ccc(Nc2nccc(N3CCC(NC(=O)Nc4cccc(OC)c4)C3)n2)cc1 (stereo not shown) [GSK1379742] | 0%
COc1cccc(-c2ccc3c(NC(=O)C4CC4)n[nH]c3n2)c1 [SB-710903] | 0%
CNC(=O)c1ccccc1Nc1nc(Nc2ccc(N3CCOCC3)cc2)ncc1Cl.Cl [GSK1576028] | 76%
O=C(NC1CCN(c2ccnc(Nc3ccc(F)cc3)n2)C1)c1cc2ccccc2s1 (stereo not shown) [GSK1379716] | 0%
O=C(Nc1cccc(Oc2ccc3nc(NC(=O)C4CC4)cn3n2)c1)c1ccccc1C(F)(F)F | 3%
Cl.c1ccc(-c2ccc3c(Nc4ccc5[nH]ncc5c4)ccnc3c2)nc1 [GW440137] | 7%
Cl.Cl.NCC(NC(=O)c1cc(-c2ccccc2)c(-c2ccnc3[nH]ccc23)s1)c1ccccc1 (stereo not shown) [GSK1321561] | 38%
C[C@@H](Oc1cc(-n2cnc3cc(-c4ccnc(NCCS(C)(=O)=O)c4)ccc32)sc1C(N)=O)c1ccccc1Cl [GSK907232] | 0%
O=C(Nc1cccc(-c2nn3ccccc3c2-c2ccnc(Nc3cccc(F)c3)n2)c1)c1c(F)ccc(F)c1Cl [GSK357952] | 0%
Cc1occc1-c1ncc(OC[C@@H](N)Cc2c[nH]c3ccccc23)cc1-c1ccc2[nH]nc(C)c2c1.O=C(O)C(F)(F)F [GSK682037] | 29%
CCc1ccc(-c2ccc3c(c2)-c2c(cnn2C)S(=O)(=O)N3C)cc1 | 0%
O=c1[nH]cc(-c2ccc(N3CCOCC3)cc2)c2sc(-c3cn[nH]c3)cc12 [GSK2276055] | 30%
Cc1cccc(NC(=O)Nc2ccc(Oc3ncnc4ccn(C)c34)cc2)c1 | 17%
CC(C)(C)c1ccc2nccc(Nc3cccc(O)c3)c2c1 [GW856795] | 21%
COc1cc(Nc2nccc(-c3c(-c4cccc(NC(=O)c5c(F)cccc5F)c4)nn4ccccc34)n2)cc(OC)c1OC [GSK323521] | 0%
CCn1c(-c2nonc2N)nc2c(C#CC(C)(C)O)ncc(OCCCCN)c21.O=C(O)C(F)(F)F.O=C(O)C(F)(F)F [GSK507274] | 38%
O=C(Nc1cccc(-c2nn3ncccc3c2-c2ccnc(Nc3ccccc3)n2)c1)c1c(F)cccc1F [GSK198271] | 4%

Structure (SMILES) | %Inh
Cn1cc(-c2ccc3c(c2)CCN3C(=O)Cc2cccc(Cl)c2)c2c(N)ncnc21 [GSK2606590] | 0%
CN1CCN(Cc2cccc(-c3ccc4c(Nc5ccc(Oc6ccccc6)cc5)ccnc4c3)c2)CC1 [GW578342] | 3%
Oc1cc(Nc2ccnc3cc(I)ccc23)ccc1F [GW552771] | 48%
CCCCc1nn2ncccc2c1-c1ccnc(Nc2ccc(N3CCN(C)CC3)cc2)n1 [GW684941] | 9%
O=C(Nc1n[nH]c2cc(-c3ccoc3)ccc12)C1CC1 [SB-738481] | 0%
COc1cccc(C2=C(Nc3ccc(Cl)c(C(=O)O)c3)C(=O)NC2=O)c1 [SB-390769] | 0%
CCS(=O)(=O)c1ccc(OC)c(Nc2nccc(-c3c(-c4cccc(NC(=O)c5c(F)cccc5F)c4)nn4ncccc34)n2)c1 [GSK326180] | 12%
Nc1ncc(-c2cccnc2)c2scc(-c3ccc4c(c3)CCN4C(=O)Cc3ccccc3)c12 [GSK683281] | 0%
Cc1ccc(C(=O)N2CC[C@@H](O)C2)cc1-n1c(C)cc(OCc2ccc(F)cc2F)c(Br)c1=O | 42%
CC(=O)Nc1nc2cnc(Nc3cc(NC(=O)c4cccc(C5(C#N)CC5)c4Cl)ccc3C)nc2s1 | 50%
COc1cc(Nc2nccc(N3CCC(NC(=O)c4cc5ccccc5s4)C3)n2)cc(OC)c1OC (stereo not shown) [GSK1379760] | 0%
Cc1ccc(C(=O)Nc2ccc(Nc3ccnc4cc(-c5nccs5)ccc34)cc2O)cc1.Cl [GW494702] | 0%
Cc1ccc(C)c(NC(=O)NC2CCN(c3ccnc(Nc4ccc(F)cc4)n3)C2)c1 (stereo not shown) [GSK1379720] | 0%
CN(C)S(=O)(=O)c1cc(-c2ccc3nccc(-c4cccc(S(N)(=O)=O)c4)c3c2)cnc1N [GSK1669921] | 0%
COc1cccc(NC(=O)NC2CCN(c3ccnc(Nc4cc(OC)c(OC)c(OC)c4)n3)C2)c1 (stereo not shown) [GSK1379763] | 0%
Fc1ccc(-c2ncn(C3CCNCC3)c2-c2ccnc(Oc3ccc(-c4ccccc4)cc3)n2)cc1 [SB-245391] | 0%
Cn1cc(-c2[nH]c3cc(NC(=O)[C@H](N)C4CCCCC4)cc4c3c2C=NNC4=O)cn1 | 56%
Cl.Cl.NCC(NCc1ccc(-c2ccnc3[nH]ccc23)s1)c1ccccc1 (stereo not shown) [GSK1321565] | 0%
